Activity calls are given as the source filed them.
Assays:
[1] = binders of probe aFSTL3 on microarray, primary screen, stem cell growth factor project, biochemical, small-molecule microarray, fluorescence 635/667 (AID 1064); conditions: higher = more signal;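 further: measures binding of the biotinylated anti-FSTL3 antibody to printed compounds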
[2] = binders from COS7 lysate, DM2A8 probe, primary screen, torsin A project, cell lysate, small-molecule microarray, fluorescence 635/667 (AID 1065); conditions: higher = more signal, COS7 lysate expressing mutant human TOR1A
[3] = binders of probe aFGF2 on microarray, primary screen, stem cell growth factor project, biochemical, small-molecule microarray, fluorescence 635/667 (AID 1067); conditions: higher = more signal;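 further: measures binding of biotinylated aFGF2 protein to printed compounds on slides; z-score merges feature fluorescence and signal-to-noise across triplicate slides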
[4] = binders of probe aFGF10 on microarray, primary screen, stem cell growth factor project, biochemical, small-molecule microarray, fluorescence 635/667 (AID 1071); conditions: higher = more signal;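 further: score merges 667 nm spot intensity and signal to noise from triplicate slides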
[5] = molecular target: Neurogenic locus notch homolog protein 2 (Homo sapiens) (UniProt Q04721); experiment: Notch2 binders on small-molecule microarrays, primary screen, biochemical, small-molecule microarray, 635 nm fluorescence, stem cell growth factors (AID 1073); conditions: Notch2 binding, higher = more signal
[6] = molecular target: Pro-neuregulin-1, membrane-bound isoform (Homo sapiens) (UniProt Q02297); experiment: NRG1 binders on small-molecule microarrays, primary screen, psychiatric disease protein project, biochemical, small-molecule microarray, fluorescence 635/667 (AID 1075); conditions: NRG1 binding, 635 nm fluorescence, higher = more signal;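 further: score combines 667 nm spot fluorescence with signal to noise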
[7] = tested on: Neuregulin-1 EGF-like domain; experiment: binders of neuregulin-1 EGF-like domain, primary screen, biochemical, small-molecule microarray, 635 nm fluorescence (AID 1081); conditions: small-molecule microarray binding, higher = more signal;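 further: binding of the protein to compounds printed on small-molecule microarray slides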
[8] = FRG1 promoter luciferase signal modulators, primary screen, FRG1 inhibition for FSHD, cell-based, C2C12 myotubes, firefly/Renilla luciferase, luminescence (AID 1084); conditions: higher = more signal, called active from +8 up or from −8 down
[9] = binders of probe aFST on microarray, primary screen, stem cell growth factor project, biochemical, small-molecule microarray, fluorescence 635/667 (AID 1086); conditions: higher = more signal;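 further: score merges 667 nm fluorescence with signal-to-noise of each printed compound spot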
[10] = binders of probe aHhip on microarray, primary screen, stem cell growth factor project, biochemical, small-molecule microarray, fluorescence 635/667 (AID 1087); conditions: higher = more signal;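 further: score merges spot fluorescence at 667nm with spot signal to noise ratio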
[11] = tested on: PRMT1 (protein arginine N-methyltransferase 1); experiment: PRMT1 binders on small-molecule microarrays, primary screen, biochemical, small-molecule microarray, 635 nm fluorescence (AID 1088); conditions: small-molecule microarray binding, higher = more signal;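 further: binding of Prmt1 protein to compounds spotted on small-molecule microarray slides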
[12] = yeast growth modulation, basal conditions, primary screen, YJM789 clinical isolate, OD600, 24 h (AID 1089);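 further: growth of clinical yeast isolate S. cerevisiae YJM 789 seeded 1000 cells per well; test concentration not given here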; conditions: S. cerevisiae YJM789 growth, higher = more signal, called active from +8 up or from −8 down
[13] = fission yeast growth modulation, primary screen, strain 972, OD600, 24 h, no modulator (AID 1090);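 further: basal condition with compound alone and no growth modifier present; test concentration not given here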; conditions: S. pombe 972 growth, higher = more signal, called active from +8 up or from −8 down
[14] = S. cerevisiae growth modulation with rapamycin, primary screen, strain BY4716, OD600, 96 h (AID 1091); conditions: higher = more signal, called active from +8 up or from −8 down; further: test concentration not given here
[15] = molecular target: Torsin-1A-interacting protein 2 (Homo sapiens) (UniProt Q8NFQ8); experiment: LULL1 binders on small-molecule microarray, primary screen, cell lysate, human LULL1 lysate, 635/667 nm fluorescence (AID 1092); conditions: hLULL1 lysate binding, 635 nm fluorescence, higher = more signal;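 further: probe is lysate of COS7 cells overexpressing human LULL1; score merges per-feature 667 nm fluorescence with signal-to-noise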
[16] = E. coli growth modulation, two-sided OD650, primary screen, E. coli filamentation project, strain DRC41, 24 h (AID 1093); conditions: OD650, 24 h, higher = more signal, called active from +8 up or from −8 down;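 further: MC1000 strain lacking acrAB efflux and sulA so SOS filamentation is blocked; test concentration not given here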
[17] = small-molecule microarray binders of probe aLefty2, primary screen, biochemical, biotinylated probe, 635/667 nm fluorescence (AID 1094); conditions: higher = more signal;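 further: score merges spot fluorescence near 667 nm with spot signal-to-noise ratio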
[18] = tested on: Noggin (protein binding on small-molecule microarray); experiment: Noggin binders on small-molecule microarray, primary screen, biochemical, 635/667 nm fluorescence (AID 1095); conditions: 635 nm fluorescence, higher = more signal;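 further: score merges 667 nm feature fluorescence with signal to noise over triplicate slides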
[19] = molecular target: Neurogenic locus notch homolog protein 3 (Homo sapiens) (UniProt Q9UM47); experiment: NOTCH3 binders on small-molecule microarray, primary screen, biochemical, 635/667 nm fluorescence (AID 1096); conditions: NOTCH3 binding, 635 nm fluorescence, higher = more signal
[20] = small-molecule microarray binders of probe aEGFR, primary screen, biochemical, biotinylated probe, 635/667 nm fluorescence (AID 1097); conditions: higher = more signal;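 further: probe is a biotinylated anti-EGFR antibody binding compounds printed on slides; score combines fluorescence near 667 nm and signal to noise of each spot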

Neurogenic locus notch homolog protein 3 (Homo sapiens), sequence (Q9UM47 whole entry, looked up): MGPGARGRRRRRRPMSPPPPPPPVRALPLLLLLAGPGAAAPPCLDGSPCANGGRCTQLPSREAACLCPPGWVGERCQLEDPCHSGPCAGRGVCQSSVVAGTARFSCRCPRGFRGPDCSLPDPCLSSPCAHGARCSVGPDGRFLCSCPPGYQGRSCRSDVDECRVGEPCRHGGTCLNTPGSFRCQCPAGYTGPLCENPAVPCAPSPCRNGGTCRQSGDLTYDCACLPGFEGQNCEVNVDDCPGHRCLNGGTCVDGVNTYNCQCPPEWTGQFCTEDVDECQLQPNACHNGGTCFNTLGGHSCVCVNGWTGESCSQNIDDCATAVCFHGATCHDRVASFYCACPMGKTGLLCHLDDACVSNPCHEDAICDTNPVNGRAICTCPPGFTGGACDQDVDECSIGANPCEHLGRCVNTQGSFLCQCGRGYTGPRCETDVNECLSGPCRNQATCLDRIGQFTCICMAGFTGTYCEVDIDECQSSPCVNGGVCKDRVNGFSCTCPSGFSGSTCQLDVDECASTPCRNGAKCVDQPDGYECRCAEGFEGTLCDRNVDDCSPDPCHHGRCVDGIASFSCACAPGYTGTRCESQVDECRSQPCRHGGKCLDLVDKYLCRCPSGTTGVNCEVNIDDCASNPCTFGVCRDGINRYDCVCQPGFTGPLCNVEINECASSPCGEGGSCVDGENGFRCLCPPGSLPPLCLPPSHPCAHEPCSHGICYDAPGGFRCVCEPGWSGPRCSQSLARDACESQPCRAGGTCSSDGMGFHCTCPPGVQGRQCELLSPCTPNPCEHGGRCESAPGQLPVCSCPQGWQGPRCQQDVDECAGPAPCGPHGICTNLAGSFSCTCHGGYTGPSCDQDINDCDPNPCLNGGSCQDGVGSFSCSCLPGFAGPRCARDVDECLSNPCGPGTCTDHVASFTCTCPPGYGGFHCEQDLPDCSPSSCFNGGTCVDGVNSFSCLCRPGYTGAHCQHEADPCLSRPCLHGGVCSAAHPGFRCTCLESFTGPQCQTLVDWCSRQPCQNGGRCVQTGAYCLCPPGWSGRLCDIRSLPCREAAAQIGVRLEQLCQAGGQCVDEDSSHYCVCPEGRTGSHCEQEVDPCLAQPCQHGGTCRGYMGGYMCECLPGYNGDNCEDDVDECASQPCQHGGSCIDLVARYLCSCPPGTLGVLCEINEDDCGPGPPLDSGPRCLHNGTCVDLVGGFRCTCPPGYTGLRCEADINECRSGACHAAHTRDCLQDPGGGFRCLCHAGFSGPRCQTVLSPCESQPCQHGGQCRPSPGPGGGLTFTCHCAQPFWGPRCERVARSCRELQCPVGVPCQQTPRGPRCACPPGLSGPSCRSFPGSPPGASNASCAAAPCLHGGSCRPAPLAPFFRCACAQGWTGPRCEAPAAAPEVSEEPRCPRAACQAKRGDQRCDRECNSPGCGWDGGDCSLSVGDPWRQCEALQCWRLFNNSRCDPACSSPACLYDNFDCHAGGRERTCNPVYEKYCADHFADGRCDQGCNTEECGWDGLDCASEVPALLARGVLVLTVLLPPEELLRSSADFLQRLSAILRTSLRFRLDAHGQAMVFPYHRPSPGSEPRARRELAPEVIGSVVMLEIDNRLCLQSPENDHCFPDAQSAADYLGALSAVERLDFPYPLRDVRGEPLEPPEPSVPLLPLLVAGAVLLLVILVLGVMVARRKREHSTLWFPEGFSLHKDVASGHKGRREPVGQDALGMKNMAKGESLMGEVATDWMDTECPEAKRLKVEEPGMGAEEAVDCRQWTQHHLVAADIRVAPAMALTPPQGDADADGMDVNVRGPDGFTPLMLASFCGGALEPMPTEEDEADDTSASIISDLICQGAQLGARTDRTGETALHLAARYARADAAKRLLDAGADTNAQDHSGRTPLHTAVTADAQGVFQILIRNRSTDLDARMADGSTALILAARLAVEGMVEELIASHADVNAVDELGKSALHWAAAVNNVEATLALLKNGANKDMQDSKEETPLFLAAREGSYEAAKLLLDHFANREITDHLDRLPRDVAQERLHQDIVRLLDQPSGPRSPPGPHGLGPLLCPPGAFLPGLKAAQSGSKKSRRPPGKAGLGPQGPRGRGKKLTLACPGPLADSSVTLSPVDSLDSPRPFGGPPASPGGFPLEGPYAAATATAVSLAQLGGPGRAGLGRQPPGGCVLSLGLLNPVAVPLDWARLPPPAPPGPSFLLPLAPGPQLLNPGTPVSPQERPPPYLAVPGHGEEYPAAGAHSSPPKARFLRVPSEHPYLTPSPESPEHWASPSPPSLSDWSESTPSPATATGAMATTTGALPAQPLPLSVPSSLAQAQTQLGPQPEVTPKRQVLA
Torsin-1A-interacting protein 2 (Homo sapiens), sequence (Q8NFQ8 whole entry, looked up): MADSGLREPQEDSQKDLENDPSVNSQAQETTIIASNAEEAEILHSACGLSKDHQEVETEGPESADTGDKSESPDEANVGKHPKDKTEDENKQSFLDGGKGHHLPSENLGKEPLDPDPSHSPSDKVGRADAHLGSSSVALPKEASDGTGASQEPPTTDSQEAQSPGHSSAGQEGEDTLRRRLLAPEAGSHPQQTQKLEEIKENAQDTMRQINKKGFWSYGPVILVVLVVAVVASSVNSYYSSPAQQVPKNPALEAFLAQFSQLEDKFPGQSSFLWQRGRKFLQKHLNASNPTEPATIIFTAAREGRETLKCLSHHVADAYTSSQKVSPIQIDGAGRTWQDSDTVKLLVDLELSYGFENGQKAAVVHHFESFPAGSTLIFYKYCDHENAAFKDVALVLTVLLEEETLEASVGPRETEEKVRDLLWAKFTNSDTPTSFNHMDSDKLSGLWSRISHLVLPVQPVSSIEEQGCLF
Pro-neuregulin-1, membrane-bound isoform (Homo sapiens), sequence (Q02297 whole entry, looked up, the tested form may be a part, canonical isoform): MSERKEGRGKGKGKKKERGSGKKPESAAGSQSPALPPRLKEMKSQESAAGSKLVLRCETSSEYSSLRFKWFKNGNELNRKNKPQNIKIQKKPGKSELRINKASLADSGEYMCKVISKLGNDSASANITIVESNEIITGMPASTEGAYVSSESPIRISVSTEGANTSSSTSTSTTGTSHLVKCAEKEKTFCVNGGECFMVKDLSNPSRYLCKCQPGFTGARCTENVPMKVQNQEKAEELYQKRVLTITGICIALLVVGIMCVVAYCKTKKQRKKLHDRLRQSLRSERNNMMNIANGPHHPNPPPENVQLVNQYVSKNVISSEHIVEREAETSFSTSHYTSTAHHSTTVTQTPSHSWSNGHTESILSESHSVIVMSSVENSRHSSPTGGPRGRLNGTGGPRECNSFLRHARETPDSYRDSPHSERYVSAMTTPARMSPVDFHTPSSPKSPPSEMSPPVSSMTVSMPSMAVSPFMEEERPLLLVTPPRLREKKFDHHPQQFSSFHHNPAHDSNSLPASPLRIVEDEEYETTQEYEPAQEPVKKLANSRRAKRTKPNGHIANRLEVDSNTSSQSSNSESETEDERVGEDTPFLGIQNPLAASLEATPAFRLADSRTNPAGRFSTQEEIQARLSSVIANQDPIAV

SMILES	composite z-score [1]	composite z-score [2]	composite z-score [3]	composite z-score [4]	composite z-score [5]	composite z-score [6]	composite z-score [7]	z-score [8]	composite z-score [9]	composite z-score [10]	composite z-score [11]	z-score [12]	z-score [13]	z-score [14]	composite z-score [15]	z-score [16]	composite z-score [17]	composite z-score [18]	composite z-score [19]	composite z-score [20]
COC(=O)C[C@H]1O[C@]2(C(=O)N(Cc3ccccc3)c3ccc(I)cc32)[C@@H](C)[C@@H]1[Si](C)(C)c1ccc(OC)cc1	0.224	-0.529	-0.22	0.262	-0.385	-0.121	-0.241	0.184 (inactive)	-0.145	-0.16	-0.949	0.595 (inactive)	0.676 (inactive)	1.58 (inactive)	-0.484	-0.556 (inactive)	-0.0561	-0.598	-0.625	-0.101
Cc1ccc(S[C@]2(C(=O)NCCCN(C)C)CC(=O)N(Cc3ccccc3)[C@@H]2c2ccc(CO)cc2I)cc1	1.04	-1.08	-0.0785	-0.244	-0.189	1.39	0.727	-0.463 (inactive)	1.04	-0.427	0.25	-1.87 (inactive)	-4.8 (inactive)	0.768 (inactive)	2.68	-0.563 (inactive)	0.373	-0.869	-0.723	-0.13
COc1cc2c(cc1OC)CN(C(=O)[C@H]1[C@@H]3C(=O)O[C@@H](c4ccccc4)[C@@H](c4ccccc4)N3[C@@H](c3ccc(O)cc3)[C@]13C(=O)Nc1ccc(C#CC4(O)CCCCCC4)cc13)CC2	1.75	0.457	0.567	1.12	0.685	2.26	1.33	-0.21 (inactive)	2.53	2.29	1.41	0.377 (inactive)	0.0581 (inactive)	0.695 (inactive)	3.75	0.206 (inactive)	0.675	1.72	0.991	0.221
O=C1c2ccccc2[C@](Cc2ccccc2I)(C(=O)O)[C@H](c2ccc(CO)cc2)N1C1CCCCC1	0.007	0.297	0.0545	1.06	1.56	1.22	1.32	0.287 (inactive)	0.892	0.011	1.54	-0.602 (inactive)	-2.37 (inactive)	-0.997 (inactive)	2.56	2.51 (inactive)	0.143	0.597	1.01	0.252
CO[C@H]1COC(=O)[C@H](Cc2ccccc2)NC(=O)CC=C[C@@H](C)[C@H](OC)COC(=O)CC=C[C@@H]1C	-0.453	0.421	-0.0643	0.324	-0.156	0.131	0.316	-0.244 (inactive)	0.244	-0.504	-0.141	-0.39 (inactive)	-1.44 (inactive)	-0.617 (inactive)	0.239	0.296 (inactive)	-0.152	0.344	0.717	0.0875
COc1cc2c(cc1OC)CN(C(=O)[C@@H]1[C@H]3C(=O)O[C@H](c4ccccc4)[C@H](c4ccccc4)N3[C@H](c3ccccc3OCCO)[C@@]13C(=O)Nc1ccccc13)CC2	-1.08	1.04	-0.148	0.575	0.803	1.39	1.18	-0.268 (inactive)	-0.44	-0.702	1.55	2.39 (inactive)	1.19 (inactive)	5.58 (inactive)	1.76	1.92 (inactive)	-0.301	0.208	1.05	-0.198
CCOC(=O)C[C@H]1[C@H](OC(=O)Cc2ccc3c(c2)OCO3)[C@@H](NC(=O)c2ccc3ccccc3c2)c2cc(OCCCO)ccc2N1C(=O)Cc1ccc(OC)cc1	-0.0089	0.237	-0.0239	0.546	0.947	0.759	0.358	-1.63 (inactive)	0.533	0.0274	0.842	-2.93 (inactive)	-0.366 (inactive)	0.227 (inactive)	1.73	1.28 (inactive)	0.164	0.233	0.719	-0.0331
CCCNC(=O)[C@@H]1c2ccccc2C(=O)N(C2CCCCC2)[C@H]1c1ccc(CO)cc1	-0.162	0.325	-0.0374	0.549	1.41	1.16	1.29	-0.0971 (inactive)	0.56	0.0785	1.53	-0.104 (inactive)	1.15 (inactive)	1.29 (inactive)	3.01	-0.358 (inactive)	0.0511	0.771	1.1	0.0634
CC(=O)NCCCC[C@@H]1NC(=O)[C@H]2C[C@@H](C(=O)NCCCCCCN(C)C)[C@@H](c3cccc(OCCO)c3)N2C1=O	0.0256	2.05	0.0996	1.24	1.54	0.681	1.35	2.92 (inactive)	0.861	0.0053	1.53	-1.05 (inactive)	-0.36 (inactive)	-0.391 (inactive)	3.07	0.0161 (inactive)	0.536	1.87	1.02	0.539
COc1ccc([Si](C)(C)[C@H]2[C@H](CCO)O[C@@]3(C(=O)N(Cc4ccccc4)c4ccc(N5C(=O)c6cccc7cccc5c67)cc43)[C@@H]2C)cc1	0.334	-0.173	-0.144	0.0626	-0.0844	0.48	0.836	-1.3 (inactive)	-0.268	3.71	0.491	1.05 (inactive)	1.11 (inactive)	33 (active)	1.12	1.97 (inactive)	-0.225	-0.453	-0.203	-0.218
COC(=O)C[C@H]1O[C@]2(C(=O)N(C)c3ccccc32)[C@@H](C)[C@@H]1[Si](C)(C)c1ccc(OC)cc1	-0.352	0.0371	-0.005	0.791	0.146	0.367	1.06	-2.07 (inactive)	0.673	-0.0645	0.53	-3.04 (inactive)	-16.7 (active)	-1.54 (inactive)	0.49	1.67 (inactive)	-0.0667	1.07	0.622	0.0104

From PubChem BioAssay
